A short description of assay [1]: small molecules captured by biotinylated probe aFSTL3 – biochemical, small-molecule microarray, fluorescence 635/667, stem cell growth factor project, primary screen (AID 1064).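 Also: measures binding of the biotinylated anti-FSTL3 antibody to printed compounds.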 Conditions: higher = more signal.
The nature of assay [2]: binders from COS7 lysate, DM2A8 probe, primary screen, torsin A project, cell lysate, small-molecule microarray, fluorescence 635/667 (AID 1065). The settings on record: higher = more signal, COS7 lysate expressing mutant human TOR1A.
Assay [3] can be described thus: small molecules captured by biotinylated probe aFGF2 – biochemical, small-molecule microarray, fluorescence 635/667, stem cell growth factor project, primary screen (AID 1067).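 Also: measures binding of biotinylated aFGF2 protein to printed compounds on slides; z-score merges feature fluorescence and signal-to-noise across triplicate slides.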 The settings on record: higher = more signal.
The nature of assay [4]: small molecules captured by biotinylated probe aFGF10 – biochemical, small-molecule microarray, fluorescence 635/667, stem cell growth factor project, primary screen (AID 1071).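 Also: score merges 667 nm spot intensity and signal to noise from triplicate slides.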 The settings on record: higher = more signal.
The target in assay [5] is Neurogenic locus notch homolog protein 2 (Homo sapiens) (UniProt Q04721). Nature of the assay: small molecules binding Notch2 protein – biochemical, small-molecule microarray, 635 nm fluorescence, stem cell growth factors, primary screen (AID 1073). Conditions: higher = more signal.
Assay [6] deals with Pro-neuregulin-1, membrane-bound isoform (Homo sapiens) (UniProt Q02297). In words: small molecules binding neuregulin-1 protein – biochemical, small-molecule microarray, fluorescence 635/667, psychiatric disease protein project, primary screen (AID 1075).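 Also: score combines 667 nm spot fluorescence with signal to noise.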 The settings on record: NRG1 binding, 635 nm fluorescence, higher = more signal.
Sequence of Pro-neuregulin-1, membrane-bound isoform (Homo sapiens) (Q02297 whole entry, looked up, the tested form may be a part, canonical isoform): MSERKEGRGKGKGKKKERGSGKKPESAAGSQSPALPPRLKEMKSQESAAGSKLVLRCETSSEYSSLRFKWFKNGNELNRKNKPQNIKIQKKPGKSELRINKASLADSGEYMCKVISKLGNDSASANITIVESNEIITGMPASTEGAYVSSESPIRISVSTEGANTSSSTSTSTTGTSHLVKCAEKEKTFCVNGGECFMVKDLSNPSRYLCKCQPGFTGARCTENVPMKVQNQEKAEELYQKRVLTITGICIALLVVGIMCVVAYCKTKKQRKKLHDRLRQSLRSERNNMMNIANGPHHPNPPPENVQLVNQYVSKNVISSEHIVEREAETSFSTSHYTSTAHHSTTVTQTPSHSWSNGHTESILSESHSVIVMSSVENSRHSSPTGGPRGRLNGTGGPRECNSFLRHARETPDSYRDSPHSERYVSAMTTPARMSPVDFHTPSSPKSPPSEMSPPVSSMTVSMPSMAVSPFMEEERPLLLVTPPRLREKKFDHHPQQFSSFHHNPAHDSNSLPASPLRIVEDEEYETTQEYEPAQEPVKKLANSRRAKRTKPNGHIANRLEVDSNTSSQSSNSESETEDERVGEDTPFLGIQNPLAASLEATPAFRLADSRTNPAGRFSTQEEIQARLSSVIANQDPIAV
The test system of assay [7] is Neuregulin-1 EGF-like domain. In words: small molecules binding NRG1 EGF domain – biochemical, small-molecule microarray, 635 nm fluorescence, primary screen (AID 1081).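 Also: binding of the protein to compounds printed on small-molecule microarray slides.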 The settings on record: higher = more signal.
Assay [8] is described as follows: FRG1 expression reporter modulators in myotubes – cell-based, C2C12 myotubes, firefly/Renilla luciferase, luminescence, FRG1 inhibition for FSHD, primary screen (AID 1084). Conditions: FRG1 promoter luciferase, higher = more signal, called active from +8 up or from −8 down.
A short description of assay [9]: small molecules captured by biotinylated probe aFST – biochemical, small-molecule microarray, fluorescence 635/667, stem cell growth factor project, primary screen (AID 1086).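 Also: score merges 667 nm fluorescence with signal-to-noise of each printed compound spot.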 Conditions: higher = more signal.
Assay [10] is described as follows: binders of probe aHhip on microarray, primary screen, stem cell growth factor project, biochemical, small-molecule microarray, fluorescence 635/667 (AID 1087).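 Also: score merges spot fluorescence at 667nm with spot signal to noise ratio.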 Conditions: higher = more signal.
Assay [11] has as its system PRMT1 (protein arginine N-methyltransferase 1). Nature of the assay: small molecules binding arginine methyltransferase PRMT1 – biochemical, small-molecule microarray, 635 nm fluorescence, primary screen (AID 1088).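 Also: binding of Prmt1 protein to compounds spotted on small-molecule microarray slides.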 Conditions: higher = more signal.
Assay [12] can be described thus: growth effects on S. cerevisiae YJM789 – YJM789 clinical isolate, OD600, 24 h, basal, primary screen (AID 1089).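 Also: growth of clinical yeast isolate S. cerevisiae YJM 789 seeded 1000 cells per well; test concentration not given here.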 The settings on record: higher = more signal, called active from +8 up or from −8 down.
Assay [13] in a line: S. pombe growth modifiers, basal conditions – strain 972, OD600, 24 h, no modulator, primary screen (AID 1090).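 Also: basal condition with compound alone and no growth modifier present; test concentration not given here.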 Conditions: S. pombe 972 growth, higher = more signal, called active from +8 up or from −8 down.
Assay [14] in a line: budding yeast growth modifiers under rapamycin – strain BY4716, OD600, 96 h, primary screen (AID 1091). Also: test concentration not given here. The settings on record: S. cerevisiae BY4716 + rapamycin, higher = more signal, called active from +8 up or from −8 down.
Assay [15] deals with Torsin-1A-interacting protein 2 (Homo sapiens) (UniProt Q8NFQ8). In words: small molecules binding lysate-expressed LULL1 – cell lysate, human LULL1 lysate, 635/667 nm fluorescence, primary screen (AID 1092).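 Also: probe is lysate of COS7 cells overexpressing human LULL1; score merges per-feature 667 nm fluorescence with signal-to-noise.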 Conditions: small-molecule microarray, hLULL1 lysate binding, 635 nm fluorescence; higher = more signal.
Sequence of Torsin-1A-interacting protein 2 (Homo sapiens) (Q8NFQ8 whole entry, looked up): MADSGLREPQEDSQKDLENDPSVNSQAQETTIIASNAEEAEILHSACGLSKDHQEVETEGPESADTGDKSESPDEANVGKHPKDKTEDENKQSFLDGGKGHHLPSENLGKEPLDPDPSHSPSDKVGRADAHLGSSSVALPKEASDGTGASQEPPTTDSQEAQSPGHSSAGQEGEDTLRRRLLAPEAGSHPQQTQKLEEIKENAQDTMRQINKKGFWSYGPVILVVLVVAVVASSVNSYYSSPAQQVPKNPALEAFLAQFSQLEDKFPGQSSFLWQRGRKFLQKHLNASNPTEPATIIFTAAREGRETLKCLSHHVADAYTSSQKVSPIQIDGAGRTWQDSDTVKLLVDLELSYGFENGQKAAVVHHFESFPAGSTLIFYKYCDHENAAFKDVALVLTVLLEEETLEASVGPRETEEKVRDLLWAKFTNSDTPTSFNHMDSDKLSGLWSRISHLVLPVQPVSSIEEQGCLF
The nature of assay [16]: optical density change of DRC41 E. coli – strain DRC41, OD650, 24 h, E. coli filamentation project, primary screen (AID 1093).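 Also: MC1000 strain lacking acrAB efflux and sulA so SOS filamentation is blocked; test concentration not given here.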 The settings on record: E. coli DRC41 growth, higher = more signal, called active from +8 up or from −8 down.
Assay [17] is described as follows: probe aLefty2 binding to arrayed compounds – biochemical, biotinylated probe, 635/667 nm fluorescence, primary screen (AID 1094).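 Also: score merges spot fluorescence near 667 nm with spot signal-to-noise ratio.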 The settings on record: small-molecule microarray, higher = more signal.
The subject of assay [18] is Noggin (protein binding on small-molecule microarray). In words: small molecules binding Noggin protein – biochemical, 635/667 nm fluorescence, primary screen (AID 1095).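 Also: score merges 667 nm feature fluorescence with signal to noise over triplicate slides.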 Conditions: 635 nm fluorescence, higher = more signal.
In assay [19] the target is Neurogenic locus notch homolog protein 3 (Homo sapiens) (UniProt Q9UM47). Nature of the assay: small molecules binding NOTCH3 protein – biochemical, 635/667 nm fluorescence, primary screen (AID 1096). Conditions: small-molecule microarray, 635 nm fluorescence, higher = more signal.
Sequence of Neurogenic locus notch homolog protein 3 (Homo sapiens) (Q9UM47 whole entry, looked up): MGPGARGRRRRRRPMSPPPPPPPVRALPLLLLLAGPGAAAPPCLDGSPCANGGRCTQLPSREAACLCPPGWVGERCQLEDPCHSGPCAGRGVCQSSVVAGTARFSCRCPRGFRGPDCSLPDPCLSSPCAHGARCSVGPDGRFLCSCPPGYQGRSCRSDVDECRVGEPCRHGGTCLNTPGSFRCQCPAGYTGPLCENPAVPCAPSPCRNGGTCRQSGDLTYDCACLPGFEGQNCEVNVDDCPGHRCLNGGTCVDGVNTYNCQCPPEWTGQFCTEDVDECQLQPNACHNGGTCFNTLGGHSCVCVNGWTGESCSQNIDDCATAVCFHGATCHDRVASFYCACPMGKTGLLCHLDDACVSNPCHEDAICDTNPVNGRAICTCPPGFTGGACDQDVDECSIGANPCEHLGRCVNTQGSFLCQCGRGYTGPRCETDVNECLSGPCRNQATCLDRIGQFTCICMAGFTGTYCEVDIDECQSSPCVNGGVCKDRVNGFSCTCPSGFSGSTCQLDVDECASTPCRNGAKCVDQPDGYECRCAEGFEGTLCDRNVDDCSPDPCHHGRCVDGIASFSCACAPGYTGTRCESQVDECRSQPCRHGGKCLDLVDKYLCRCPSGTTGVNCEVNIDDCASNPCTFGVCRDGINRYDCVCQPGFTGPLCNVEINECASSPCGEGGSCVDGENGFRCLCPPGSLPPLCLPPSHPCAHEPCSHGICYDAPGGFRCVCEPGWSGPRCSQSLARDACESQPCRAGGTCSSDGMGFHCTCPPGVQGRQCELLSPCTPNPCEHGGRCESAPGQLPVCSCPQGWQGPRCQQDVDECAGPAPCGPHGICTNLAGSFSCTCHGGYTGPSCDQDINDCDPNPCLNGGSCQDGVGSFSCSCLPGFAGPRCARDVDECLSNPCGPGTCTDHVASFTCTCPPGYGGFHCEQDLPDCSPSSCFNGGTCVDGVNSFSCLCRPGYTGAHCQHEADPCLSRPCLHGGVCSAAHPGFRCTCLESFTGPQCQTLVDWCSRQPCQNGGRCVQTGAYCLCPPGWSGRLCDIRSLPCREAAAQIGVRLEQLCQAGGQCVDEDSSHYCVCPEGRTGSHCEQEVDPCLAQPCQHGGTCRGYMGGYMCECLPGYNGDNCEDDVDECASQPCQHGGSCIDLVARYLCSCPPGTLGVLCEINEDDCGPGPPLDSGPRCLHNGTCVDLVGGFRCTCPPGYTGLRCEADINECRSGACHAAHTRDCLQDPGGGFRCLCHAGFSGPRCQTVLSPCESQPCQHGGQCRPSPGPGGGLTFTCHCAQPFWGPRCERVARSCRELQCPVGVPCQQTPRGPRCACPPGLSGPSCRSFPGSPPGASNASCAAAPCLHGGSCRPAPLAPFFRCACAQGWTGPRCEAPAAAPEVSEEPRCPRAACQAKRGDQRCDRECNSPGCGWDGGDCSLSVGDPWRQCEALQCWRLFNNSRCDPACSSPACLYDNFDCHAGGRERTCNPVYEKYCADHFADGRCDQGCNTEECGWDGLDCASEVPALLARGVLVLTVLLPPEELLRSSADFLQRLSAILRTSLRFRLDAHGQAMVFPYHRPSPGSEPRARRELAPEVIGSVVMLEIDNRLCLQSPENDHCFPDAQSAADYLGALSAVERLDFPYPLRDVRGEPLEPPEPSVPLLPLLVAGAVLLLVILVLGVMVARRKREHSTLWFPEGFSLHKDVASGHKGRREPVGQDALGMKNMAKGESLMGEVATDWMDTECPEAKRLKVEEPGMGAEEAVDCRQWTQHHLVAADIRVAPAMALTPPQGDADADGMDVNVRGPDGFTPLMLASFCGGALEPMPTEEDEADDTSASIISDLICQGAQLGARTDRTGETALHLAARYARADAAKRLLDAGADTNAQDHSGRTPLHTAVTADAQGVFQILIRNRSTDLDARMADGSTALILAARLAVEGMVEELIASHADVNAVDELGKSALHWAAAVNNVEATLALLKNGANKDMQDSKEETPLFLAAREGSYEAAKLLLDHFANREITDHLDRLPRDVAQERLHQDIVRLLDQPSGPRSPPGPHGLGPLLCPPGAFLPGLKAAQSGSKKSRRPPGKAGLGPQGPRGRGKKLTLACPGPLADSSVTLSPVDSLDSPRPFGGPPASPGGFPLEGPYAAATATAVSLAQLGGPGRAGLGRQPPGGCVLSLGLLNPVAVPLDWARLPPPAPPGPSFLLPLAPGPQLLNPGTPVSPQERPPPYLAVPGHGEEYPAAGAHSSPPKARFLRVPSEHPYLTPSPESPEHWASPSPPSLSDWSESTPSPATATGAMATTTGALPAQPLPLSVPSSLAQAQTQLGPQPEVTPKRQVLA
Assay [20] in a line: probe aEGFR binding to arrayed compounds – biochemical, biotinylated probe, 635/667 nm fluorescence, primary screen (AID 1097).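 Also: probe is a biotinylated anti-EGFR antibody binding compounds printed on slides; score combines fluorescence near 667 nm and signal to noise of each spot.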 The settings on record: small-molecule microarray, higher = more signal.

The source made the active and inactive calls.

Turning to `O=C1N(CCS(=O)(=O)c2ccccc2)c2ccccc2C[C@@]12COC(c1ccc(OCCCO)cc1)=N2`, the composite z-score is -0.178 in [1]; 0.858 in assay [2]; 0.0887 in assay [3]; 0.322 in assay [4]; 1.33 in assay [5]; 1.11 in [6]. Moreover, the composite z-score in assay [7] was determined as 1.33; in [9] it was 0.971; in assay [10], 0.075; in [11], 1.47; in [15], 2.9; in [17], 0.456. Also, the composite z-score in assay [18] was found to be 0.75; in assay [19], 1.07; in assay [20], 0.242. Besides, the z-score in assay [8] was 1.18 (inactive); in [12] it was 0.631 (inactive); in [13] it was -1.07 (inactive); in assay [14], 1.14 (inactive); in [16], -0.405 (inactive).

For `O=C1C=CC(=O)[C@@H]2CC(COc3ccccc3)=C3[C@@H](CCc4ccccc4)OB(O)C[C@@H]3[C@H]12`, the composite z-score in assay [1] was 0.232; in assay [2] it was 2.47; in assay [3], -0.132; in assay [4], 0.272; in [5], 0.222; in assay [6], -0.18. Besides, the composite z-score was 0.184 in [7]; -0.467 in [9]; 0.176 in assay [10]; 0.702 in assay [11]; -0.188 in assay [15]; -0.289 in [17]. Also, the composite z-score was determined as 0.533 in assay [18], 0.49 in [19] and 0.0338 in assay [20]. Further, the z-score in assay [8] is -1.29 (inactive); in [12], 0.168 (inactive); in assay [13], -8.15 (active); in assay [14], 0.203 (inactive); in assay [16] it was -0.125 (inactive).

Consider `COc1ccc([Si](C)(C)[C@@H]2[C@@H](CC(=O)N3CCC[C@H]3CO)O[C@]3(C(=O)N(C)c4c(Br)cc(C)cc43)[C@H]2C)cc1`, for which the composite z-score in [1] was -0.438; in assay [2] it was 0.264; in [3], -0.105; in [4], 0.113; in assay [5] it was 1.04; in [6], 0.776. Further, the composite z-score in assay [7] is 0.9; in [9] it was 0.219; in assay [10] it was -0.0427; in assay [11] it was 1.32; in assay [15] it was 2.52; in assay [17] it was -0.0657. In addition, the composite z-score in assay [18] was 0.804; in [19], 0.93; in assay [20] it was -0.0831. Moreover, the z-score is -1.53 (inactive) in assay [8]; -1.69 (inactive) in [12]; -0.328 (inactive) in [13]; -0.827 (inactive) in [14]; -0.861 (inactive) in [16].

In the case of `COc1cc(C(O)C2C=CC3C(=O)N(c4ccccc4)C(=O)C3N2Nc2ccc(C#N)cc2)cc(OC)c1OC` (stereo not given), the composite z-score came to 0.606 in [1]; 0.226 in assay [2]; 0.179 in [3]; 1.14 in assay [4]; 1.67 in assay [5]; 2.18 in [6]. For the same compound, the composite z-score in assay [7] was found to be 1.41; in assay [9], 1.77; in assay [10], 0.295; in assay [11] it was 1.54; in assay [15] it was 3.84; in assay [17], 0.368. The values for the composite z-score in assay [18], in assay [19] and in assay [20] were -0.0742, 1.03 and 0.273, respectively. For the same compound, the z-score in [8] was 0.209 (inactive); in [12], -0.531 (inactive); in [13] it was 0.849 (inactive); in assay [14], 1.75 (inactive); in assay [16], -1.27 (inactive).

For the compound `CCOC(=O)C1=CCC(C(C)(C)C)N(S(=O)(=O)c2ccc(C)cc2)C1` (stereo not given), the composite z-score in assay [1] was -0.735; in [2], 2.2; in assay [3] it was 0.0954; in assay [4], 1.23; in assay [5], 1.49; in assay [6], 0.673. Besides, the composite z-score in assay [7] is 1.19; in assay [9], 0.533; in assay [10], 0.0139; in assay [11] it was 1.54; in [15] it was 3.3; in assay [17], 0.0277. Moreover, the composite z-score turned out to be 1.47 in assay [18], 1.13 in assay [19] and 0.139 in [20]. For the same compound, the z-score is -2.07 (inactive) in assay [8]; -0.792 (inactive) in assay [12]; -1.75 (inactive) in [13]; 1.66 (inactive) in assay [14]; -0.756 (inactive) in [16].

The values are drawn from PubChem BioAssay.
